TDP1 cell noCPT = qHTS for Inhibitors of human tyrosyl-DNA phosphodiesterase 1 (TDP1): qHTS in cells in absence of CPT. DT40 Tdp1-/- hTDP1 cells, no CPT, ATP luminescence, 48 h. Potency, µM (top dose mostly 46.2 µM), for inactives: top-dose activity change, negative = growth inhibition, most hits filed as inhibitors. 15% of 420,000 active. AID 686978, 2013; note: potency is the fitted concentration of half-maximal effect; % is set by controls: 0 for no effect and ±100 for the full control effect; nearly all actives have a fitted effect of over 55% in size
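Compound effects on proliferation are scored in DT40 Tdp1-/-;hTDP1 cells in the absence of CPT. ATP levels (CellTiter-Glo luminescence) are recorded after a ≥48 hr, 37 °C incubation.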
IL1B secr inh = inhibitors of inflammasome signaling (IL-1 beta secretion) | THP-1 LPS/ATP IL-1B secretion, AlphaLISA, 16 h; stronger effect = lower value | activity change, % at 57.5 µM | 4.7% of 360,000 active | AID 743279; in the data active = activity change below about -50%; inconclusive = mostly about -30% to -49%; note: % is set by controls: 0 for no effect and ±100 for the full control effect
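Secreted IL-1B measured by AlphaLISA bead assay after 16 h compound exposure of THP-1 cells; compounds (final up to 57.5 uM) added 1 h before LPS (250 ng/mL) and ATP (1.25 mM) stimulation; lower signal means less secretion.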
D3 ag = activates the human D3 dopamine receptor. P35462. D3R DiscoveRx beta-arrestin cells, luminescence, 90 min. max activation, %. 0.58% of 410,000 active; in the data active = max activation above about 30%; note: 0% is about no effect
Target sequence (P35462 whole entry, looked up): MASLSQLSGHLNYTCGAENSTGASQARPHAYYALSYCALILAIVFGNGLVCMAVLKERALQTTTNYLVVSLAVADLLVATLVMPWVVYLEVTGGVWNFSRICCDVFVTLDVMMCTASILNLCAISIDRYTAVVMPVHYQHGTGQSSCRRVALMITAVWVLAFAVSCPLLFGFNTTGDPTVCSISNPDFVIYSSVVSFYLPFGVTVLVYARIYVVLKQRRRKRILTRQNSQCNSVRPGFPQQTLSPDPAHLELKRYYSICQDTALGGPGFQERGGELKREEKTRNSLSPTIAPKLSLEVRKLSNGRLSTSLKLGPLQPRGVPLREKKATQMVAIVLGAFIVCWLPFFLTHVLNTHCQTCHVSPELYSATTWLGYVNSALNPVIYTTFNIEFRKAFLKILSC
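Agonist-mode cell screen: cells plated at 1500/well and incubated overnight at 37 °C, then exposed to library compounds for 90 min at 37 °C. Detection reagent was added for 30–60 min at room temperature, and luminescence was read.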
ClpP mod = qHTS Assay for Activators of ClpP; purified B. subtilis ClpP, FRET peptide cleavage, 20 min; Potency, µM (doses to about 57.5 µM), without a hit: at the top dose activity change, negative = active; 1.9% of 340,000 active; active = well fitted falling curve with a large enough effect; inconclusive = small, poorly fitted or top-dose-only effect; inactive = no such curve, though single readings can be large or run the other way; note: potency is the fitted concentration of half-maximal effect; the source files actives as falling curves though it sought activators and does not explain the sign; nearly all actives have a fitted effect of over 65% in size
Target sequence (P80244 whole entry, looked up): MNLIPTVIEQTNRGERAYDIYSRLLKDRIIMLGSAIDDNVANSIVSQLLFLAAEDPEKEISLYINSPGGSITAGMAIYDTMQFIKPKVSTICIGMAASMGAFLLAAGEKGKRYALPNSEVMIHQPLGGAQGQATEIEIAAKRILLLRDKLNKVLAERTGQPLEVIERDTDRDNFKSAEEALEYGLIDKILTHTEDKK
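Purified B. subtilis ClpP, 10 microg/mL final in Tris/HCl pH8 with KCl, BSA, glycerol and Tween-20, cleaved an Abz/nitrotyrosine-quenched decapeptide. Fluorescence (ex 320, em 430) was read at 0 and 20 min at room temperature. Delta was normalized to 5.8 microM ADEP and DMSO/no-enzyme controls.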
D3 antag = D3 dopamine receptor (human) antagonism. P35462. D3R cells, DiscoveRx beta-arrestin luminescence, antagonist mode; stronger effect = lower value. max response, negative = inhibition, %. 2.5% of 360,000 active. AID 652054; in the data active = max response below about -50%; inconclusive = no clear call, values can overlap the other calls; note: % is set by controls: 0 for no effect and ±100 for the full control effect
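Cells plated overnight at 1500 cells/well, then exposed to library compounds with dopamine controls for 90 minutes at 37 degrees C. DiscoveRx reagent added for 30–60 minutes at room temperature; luminescence read, quantitative HTS format.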
TDP1 cell CPT = DT40-hTDP1 cell growth loss with CPT. chicken DT40 Tdp1-/-;hTDP1 cells + 20 nM CPT, ATP luminescence, 48 h. Potency, µM (titrated, usually from 46.2 µM), for inactives: at the top dose activity change, negative = growth inhibition, hits mostly inhibitors. 12% of 420,000 active. AID 686979; note: potency is the fitted concentration of half-maximal effect; % is set by controls: 0 for no effect and ±100 for the full control effect; nearly all actives have a fitted effect of over 55% in size
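Chicken DT40 Tdp1-/- cells stably complemented with human TDP1 were seeded at 400 cells/well in medium containing 20 nM camptothecin, exposed to pin-transferred compounds, and grown at 37 °C for at least 48 hr. Viability was read as ATP luminescence.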
An asterisk follows results filed as active; i = inactive; ? = inconclusive; nt = no result shown; [ ] = another dose, or the depositor's remark. Only some compounds are listed: those with a hit (about 21% of all), similar ones and a draw of the others. Unless noted, calls come from the whole dose curve; as a rule, active = well fitted inhibition curve with a large enough effect; inconclusive = small, poorly fitted or top-dose-only effect; inactive = flat fitted curve, though single readings scatter.

SMILES	TDP1 cell noCPT	IL1B secr inh	D3 ag	ClpP mod	D3 antag	TDP1 cell CPT
CC(C)(C)NC(=O)Cn1c(SCC(=O)N2CCCCCC2)nc2ccccc21	-18.2%	-6.3	25.8	0.3%	-17.0	-17.8%
CN(C)c1ccc(CNC(=O)C2(C)Cc3c(-c4cccc(C(N)=O)c4)ccnc3O2)cc1 (stereo not drawn)	?	63.5	8.5	-0.1%	9.2	14.6µM*
CCOC(=O)c1c(C)[nH]c(C(=O)OCC(=O)N2CCN(S(=O)(=O)c3ccc(C)cc3C)CC2)c1C	?	?	3.5	1.3%	23.9	?
CCOc1ccc(/C=N/NC(=O)c2cc(-c3ccccc3)nc3ccccc23)cc1O	?	28.7	4.9	-5.3%	8.8	?
CS(=O)(=O)c1ccc(C(=O)OC2CCOC2=O)cc1[N+](=O)[O-] (stereo not drawn)	?	?	-4.3	nt	?	?
Cc1cccc(C(=O)OCC(=O)N(C)C(c2ccccc2)c2ccccc2)c1[N+](=O)[O-]	7.31µM*	21.0	-4.1	0.9%	-12.2	11.6µM*
CCCC(=O)N1CCCC1(C)C(=O)Nc1cc(C)ccc1C (stereo not drawn)	-0.4%	28.3	11.8	0.1%	3.7	1.8%
O=C(Nc1cc(S(=O)(=O)N2CCCCC2)ccc1Cl)C1=NN(c2ccccc2)C(=O)CC1	8.2µM*	82.5	4.0	nt	0.1	?
COc1ccc(C(=O)N2CCC3(CCCN(C(=O)Nc4cccc(C#N)c4)C3)CC2)cc1	?	nt	nt	nt	nt	-10.8%
CCOC(=O)N(C)c1c(CC)nc2c(OCCC3CCCCC3)cccn12	16.4µM*	-76.5*	-24.0	?	?	?
Cc1c(C(=O)O)c(O)cc2c1C(=O)c1c(O)c([C@H]3O[C@H](CO)[C@@H](O)[C@H](O)[C@H]3O)c(O)c(O)c1C2=O	?	nt	nt	2.8%	nt	8.91µM*
O=C(C1CCC(CNc2c(N3CCCCC3)c(=O)c2=O)CC1)N1CCCC1 (stereo not drawn)	3.6%	-2.0	0.5	-0.1%	-18.0	2.7%
COc1ccc2[nH]c3c(c2c1)CCN1C(=O)N([C@@H](C)C(=O)NCc2ccco2)C(=O)[C@]31C	?	0.0	-4.8	1.5%	19.9	?
O=C1c2ccccc2C(=O)C1c1cc2ccccc2cn1	7.08µM*	nt	nt	1.3%	nt	1.78µM*
CCOC(=O)C1CCCN(Cc2c(C(=O)N3CCCCC3)nc3c(C)cccn23)C1 (stereo not drawn)	?	18.2	-12.6	nt	-1.1	-19.4%
CCCn1c(=N)c(C(=O)NCc2cccnc2)cc2c(=O)n3cc(C)ccc3nc21	-11.8%	nt	-0.1	3.7%	nt	-0.8%
COc1ccc(CCNC(=O)Cn2c(=O)cnc3ccccc32)cc1	23.1µM*	67.0	5.6	-29.9%	-19.1	?
CC(=O)N1CCN(c2ncnc3sc(-c4ccccc4)cc23)CC1	?	-8.4	4.1	3.7%	4.1	?
O=C(CSc1nc(-c2ccccc2)no1)N1CCCCC1	3.66µM*	nt	-3.2	0.2%	nt	?
CCCCN1C(=O)C(CC(=O)NCc2cccs2)CC(C(=O)N(CC)CC)=C1C (stereo not drawn)	-3.6%	-12.2	-6.4	0.2%	-6.1	-0.4%
CCCc1nc2sc3c(N4CCCCC4)ncnc3c2c2c1CCCC2	0.9%	nt	1.6	-1.3%	nt	-5.9%
COCCSc1nc2c(c(=O)[nH]c(=O)n2C)n1CCCc1ccccc1	-19.6%	16.8	3.4	-2.6%	-5.5	?
CN(C)c1ccc(CNC(=O)C2(C)Cc3c(-c4ccc(N(C)C)cc4)ccnc3O2)cc1 (stereo not drawn)	18.4µM*	-19.0	6.5	5.1%	38.5	?
CCOc1ccc(/C=C2/Sc3ccc(C(=O)NCC4CCCO4)cc3N(C)C2=O)cc1OC (stereo not drawn)	?	-8.8	5.4	-2.1%	14.5	?
O=C(N/N=C/c1cc2ccccc2nc1Cl)c1ccncc1	4.61µM*	101.7	0.6	nt	10.5	2.59µM*
SMILES	TDP1 cell noCPT	IL1B secr inh	D3 ag	ClpP mod	D3 antag	TDP1 cell CPT
O=C(OCC(=O)N1N=C(c2ccc(Cl)cc2)CC1c1ccco1)c1ccccc1O (stereo not drawn)	?	-10.7	0.6	35.5µM*	12.3	?
CCOc1ccc(C(N)=O)cc1OC	-11.9%	1.9	-1.3	28.2µM*	-18.5	5.8%
O=C(NC1CCCCCCC1)c1cc(-c2ccccn2)nc2ccccc12	18.4µM*	24.3	-2.2	nt	16.6	?
CCOC(=O)/C(=C\C=C1/Sc2cc(OCC)c(OCC)cc2N1CC)C(C)=O	2.31µM*	-93.0*	1.7	-21.2%	17.3	1.84µM*
CC(=O)[C@@]1(O)CC[C@H]2[C@@H]3C[C@H](C)C4=CC(=O)C=C[C@]4(C)[C@@]3(F)[C@@H](O)C[C@@]21C	-7.1%	-79.2*	5.9	-2.6%	-0.4	?
COc1ccc(NC(=O)N(C)C[C@H]2OCCCC[C@H](C)Oc3ccc(NC(=O)Nc4ccc5c(c4)OCO5)cc3C(=O)N([C@@H](C)CO)C[C@@H]2C)cc1	?	-29.7	-2.6	-9.1%	9.2	20.6µM*
Cc1cccc2sc(NC(=O)C3CCN(S(=O)(=O)c4cc([N+](=O)[O-])ccc4Cl)CC3)nc12	16.4µM*	-75.6*	7.1	-4.1%	-4.9	18.4µM*
COCCNc1nc(NC(C)C)nc2ccsc12	-21.8%	0.0	4.5	?	18.5	-29.6%
Cc1ccc(N(CC(=O)NCCSc2nc3ccccc3s2)S(=O)(=O)c2ccccc2)c(C)c1	25.9µM*	-9.3	5.8	-2.9%	4.4	?
c1ccc(COc2ccc(OCCN3CCCCC3)cc2)cc1	-60.5%	-2.0	-20.1	-2.3%	-5.7	?
COc1ccc(S(=O)(=O)N(C)c2ccc(C(=O)NCc3ccco3)cc2)cc1	?	-7.6	10.2	1.3%	1.2	?
CSCc1nnc(NC(=O)c2ccc(S(=O)(=O)N(C)C)cc2)o1	?	-16.8	1.4	-1.6%	-15.4	?
Cc1cc(C)c(S(=O)(=O)NCCc2cc3cc(C)c(C)cc3[nH]c2=O)c(C)c1	-21.6%	nt	6.4	-22.4%	nt	-9.9%
O=c1c2ccccc2oc2nc(-c3ccco3)n(Cc3ccccc3)c(=O)c12	20.6µM*	11.4	-1.8	-6.1%	1.0	?
CCCCC(=O)Nc1cccc(NC(=O)c2ccccc2Br)c1	-14.6%	0.0	1.4	0.9%	-61.1*	?
CCC1(CC)NC(=O)N(CC(=O)N2N=C(c3ccc(Cl)cc3)CC2c2ccco2)C1=O (stereo not drawn)	?	0.0	-6.1	nt	-5.4	?
CCOc1ccc(/C(O)=C2/C(=O)C(=O)N(c3ncccn3)C2c2ccc(C)cc2)cc1 (stereo not drawn)	-10.1%	nt	30.8*	nt	-21.2	19.6%
O=C(CCC(=O)OCC(=O)c1cccc([N+](=O)[O-])c1)Nc1cccc(Cl)c1Cl	-1.1%	12.9	-6.4	1.1%	13.1	15.0%
CCOC(=O)c1cc(-c2ccccc2)n(CCC(=O)Nc2ccc(Cl)c(C(F)(F)F)c2)c1C	4.61µM*	nt	2.6	-5.2%	nt	3.66µM*

Assay outcomes from PubChem.
